108 sequences from PubChem BioAssay AID1347426 (Functional Genomics Laboratory (NCATS/FGL), 2020) can be followed below.

Hit rate of the full screen: of about 31,000 sequences, about 1,400 (4.5%) were called active. This excerpt belongs to a sample that is enriched for actives. A number with no mark means an inactive call.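 The calls were made as follows: active = median seed-adjusted z-score above 1 or below -1; inactive = the rest.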

A short description of the assay: Novel Modifiers of Survival Motor Neuron (SMN) Protein: Gene Identification via Genome-wide siRNA Screen.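 Also: luminescence tracks full-length SMN protein made from the SMN2 reporter.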 The following applies: HEK293T SMN2-luciferase reporter, siRNA knockdown, 72 h; actives lie on both sides. The essentials:
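siRNA screen, 10418 genes ×3 siRNAs; 1 pmol/well, lipid reverse transfection into HEK293T SMN2-luc reporter line. 72 h, 37 °C, 5% CO2; ONE-Glo readout. Data: neg-ctrl normalized, log10, MAD; hit = MAD >1.0 or < -1.0.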
(In general: In a reporter assay the amount or activity of a reporter protein is the signal.)
As to GGCUGUACAUAGUCCUUUUTT against SNRPB, the median seed-adjusted z-score is -3.17 (active).

CUAGAGUAUUUUGAUCUAATT against FAT2: the median seed-adjusted z-score is -0.286.

In the case of GUUUGAGUGUGACACCUGUTT against ZNF71, the median seed-adjusted z-score is -0.0193.

As for GAAGAGAUAUUUACACCUUTT against CD47, the median seed-adjusted z-score is 0.0241.

For the sequence GCUUCAAUGAGACAACCCUTT against IP6K2, the median seed-adjusted z-score is -0.193.

Regarding CGAUAAAGACGGAUUCUAATT against MATK, the median seed-adjusted z-score was -0.754.

For GGACGACUUCUUUAAGUCATT against PGD, the median seed-adjusted z-score is -1.55 (active).

As for CUGUGAUUGUAGUAGAUCATT against SLC19A3, the median seed-adjusted z-score was -0.0232.

GUAGCACAGAGGAUUAAAATT against TTC33: the median seed-adjusted z-score is 0.104.

For the sequence GGACAACAGUCGGUCGAAUTT against ANP32C, the median seed-adjusted z-score was -0.421.

With GGAAACCUCUGGACCUCUATT against ARID1A, the median seed-adjusted z-score is -1.14 (active).

Turning to GAGCAGAAAUUAUUCGUUATT against PGDS, the median seed-adjusted z-score is 0.02.

In the case of CGAUAUAUGUGAUAUGCGUTT against ZNF740, the median seed-adjusted z-score was -0.914.

Turning to GCAGAGCGGAAGUAAGGAUTT against AFMID, the median seed-adjusted z-score is -0.515.

For GCAUUGGAGGUGAUCCUUUTT against SUCLG1, the median seed-adjusted z-score was -0.63.

For CAUUGGAAAGUGCGAGUUATT against HUWE1, the median seed-adjusted z-score was 0.734.

Regarding CCCACUAAAUUUUCGGAAATT against ATAD2, the median seed-adjusted z-score is -0.246.

Consider CCGUGUACGUGGAUGAUGATT against LPHN1, for which the median seed-adjusted z-score is -1.03 (active).

As for CUGGAAUGGUUGUCUGGUATT against SERTAD1, the median seed-adjusted z-score is 0.376.

As for CGCACGCUCUUCAAAUUCUTT against ADRA2A, the median seed-adjusted z-score is -0.65.

CCAGCUCUUCUCUACCACATT against PAQR7: the median seed-adjusted z-score was -0.0406.

For GCACCAUCGUCCUUGAACATT against DUOX1, the median seed-adjusted z-score was -1.09 (active).

Consider GGAGAGAGCGUGUCCUACATT against SIRPA, for which the median seed-adjusted z-score is -0.153.

GCAAGGCGGUGUUUAUGGATT against DLX1: the median seed-adjusted z-score was 0.0356.

With GACCCAUGGUAAAAUGCAATT against TWIST1, the median seed-adjusted z-score was -0.159.

Turning to CAACCCUACCAAUGCUACUTT against PTP4A2, the median seed-adjusted z-score is -1.45 (active).

In the case of CCUCUCUAGUAAUGCAAGATT against NAT12, the median seed-adjusted z-score is -0.0807.

Consider CCCAGGAAGUUCUACUACATT against HS6ST1, for which the median seed-adjusted z-score is -0.436.

Turning to GCAGGUUCCUUAUCUGUCATT against BIRC5, the median seed-adjusted z-score was 0.0236.

For AGGAGCUUGUUGAUCCCUATT against SLC7A8, the median seed-adjusted z-score is -0.134.

For GAAUUCGACCAGUAUUUGATT against SOX7, the median seed-adjusted z-score is -0.387.

Regarding ACGACUGCCUGGUCUUAAATT against ADAP2, the median seed-adjusted z-score was -1.1 (active).

As to GGUUCCUUAUUAUAGUCCATT against GPR63, the median seed-adjusted z-score was -0.0154.

Turning to GCGGUAAACUCGACACGUUTT against MARK3, the median seed-adjusted z-score was 0.271.

GCAACGUGAUCAAAGGUAUTT against GNA13: the median seed-adjusted z-score is 0.

In the case of GCUGAGAUUUUCAAUAAGATT against NR1H4, the median seed-adjusted z-score is -0.056.

Turning to AGAAGUCUGUUGCUAUGCATT against GNB5, the median seed-adjusted z-score is -0.535.

Turning to GAUAUUGAGCGGUUACAAATT against ATP7B, the median seed-adjusted z-score is 0.0947.

Consider CGCUGAAACACGUCCAUUUTT against CHAD, for which the median seed-adjusted z-score was 0.

Take CGCUUUUCGUUGUAAAUAUTT against NKX2-2: the median seed-adjusted z-score was -0.0805.

For the sequence UCAUAAUUAUCUCACCAGATT against MEOX2, the median seed-adjusted z-score is 1.36 (active).

Turning to CUUAAUUCUUGGUCUAUGATT against SP6, the median seed-adjusted z-score was -0.176.

As to GGAAGAGACUUUGUCCACATT against BIRC7, the median seed-adjusted z-score is -1.44 (active).

For GAAACGCAAGGGUACAGAATT against RUVBL2, the median seed-adjusted z-score is -0.0764.

For CGUCUAUGCCUAUAAAAUATT against ADORA3, the median seed-adjusted z-score is 0.

On to CGAGAGUUACUUACAAGAATT against RAN, for which the median seed-adjusted z-score was -3.09 (active).

In the case of CCGUCUACGUGACCAUUGATT against ABCC1, the median seed-adjusted z-score was 0.

Consider GAAGUUUGACCAUGACUUUTT against ACCN5, for which the median seed-adjusted z-score is 0.227.

On to GCAAGAUGAUUUUAUCUCUTT against CDA, for which the median seed-adjusted z-score is 0.471.

In the case of GGAACUGUUUUUACAAGCATT against MKRN1, the median seed-adjusted z-score is -0.496.

As to AAAAGACCGUCAACCCUUATT against A2BP1, the median seed-adjusted z-score was 1.17 (active).

For GGGACGAGAUCAACGAGAATT against KIF5A, the median seed-adjusted z-score is -0.348.

CCCACUAUGCAAAAUGUAATT against PCMT1: the median seed-adjusted z-score was 0.139.

With CUGUGGUCUCUGUCUCUUATT against GPR75, the median seed-adjusted z-score was 0.

For the sequence ACAAGACUCUGGACAUUAATT against DHRS4, the median seed-adjusted z-score was 0.263.

GGAGAUGUAUUGGUGAGAATT against CYP3A5: the median seed-adjusted z-score was 0.0516.

In the case of GUUUACCUCUGGAUACACUTT against SNRPD1, the median seed-adjusted z-score is -2.97 (active).

As for GAAACAAACUUAUAGUGAUTT against WBP5, the median seed-adjusted z-score was 0.452.

On to CAAAGAAGCUUUUUCACUATT against CALM2, for which the median seed-adjusted z-score is 0.127.

Turning to GAAGGGAAAUGAGUACCGATT against TRIM68, the median seed-adjusted z-score is -0.628.

As to CAAUUCUUGUCAUUUGAAATT against SLC25A19, the median seed-adjusted z-score was -0.104.

With UGAACUUGAUGAAGGAGAATT against S100A7L2, the median seed-adjusted z-score is 0.283.

For GUGGUGCAGUUUUUCGUAATT against THOC2, the median seed-adjusted z-score is -1.22 (active).

As for GAGUCUGAAGGAUACUAUUTT against PGAM1, the median seed-adjusted z-score was -0.234.

For CAUUCACUGAGGCGACAGATT against ABCA9, the median seed-adjusted z-score is -0.139.

As to GUGAGAACUUUGACGAUUATT against PMP2, the median seed-adjusted z-score is 0.00618.

Consider GCUCCUGUAUGAAUGCAAUTT against FBP2, for which the median seed-adjusted z-score is 0.

Regarding CCAUAUAAGUUUACGUUUATT against TM9SF2, the median seed-adjusted z-score is 1.09 (active).

As for AAGGCUACUUAACAAAGGATT against S100A10, the median seed-adjusted z-score was 0.366.

With GCAUUUUGCAUAUCCACCATT against TRMT12, the median seed-adjusted z-score was 0.352.

As for AAGUCGGAAUAGAAUGGAATT against COX7B, the median seed-adjusted z-score is -1.16 (active).

Consider CUACUUUCGAGACUACUUUTT against DGAT2, for which the median seed-adjusted z-score is 0.195.

For AAAGAAUGCGUGCUUUUAATT against RABGGTA, the median seed-adjusted z-score was -0.0601.

Turning to GGUUUGGGAUGGGAAUUGATT against SUPT16H, the median seed-adjusted z-score was 1.2 (active).

For GAUCACGUUUGACAACAAATT against MCOLN1, the median seed-adjusted z-score is -0.522.

For CCAGAUCAGUCCUAGCUUATT against GLIS3, the median seed-adjusted z-score was -0.00906.

Regarding GUGUGAUUCUUGGAGCAAATT against PLD2, the median seed-adjusted z-score was -0.743.

Consider GUACAUAGAUUCUAGGCAATT against FOXJ3, for which the median seed-adjusted z-score was -0.155.

For the sequence CCCUAAUUCUUCGUCAUAATT against AMIGO2, the median seed-adjusted z-score is -0.258.

For GAGUUACAGCUGAUCAAAATT against VPS26A, the median seed-adjusted z-score was -1.55 (active).

Turning to CGAGCCACCGAGAAGAUAATT against ATAD3A, the median seed-adjusted z-score was -0.283.

Turning to CCGCGAUCAUAGACCUAGATT against FOXO4, the median seed-adjusted z-score was -0.0576.

For the sequence CACUAUUCCCAGAUCUUUATT against SMAD5, the median seed-adjusted z-score was -0.701.

Consider CGCAUACUCUCGCCCUGUATT against ZNHIT2, for which the median seed-adjusted z-score was -0.339.

As to GCCUUAAAGACUUACCGAATT against USPL1, the median seed-adjusted z-score is -1.87 (active).

GAAAGAAAUCAACUGAUGATT against FBP1: the median seed-adjusted z-score was -0.221.

For GGAUUCUUGUUGGACUAAUTT against RHBDD1, the median seed-adjusted z-score was 0.00277.

On to GAACUAAACUUGUUAAUGATT against TRIM36, for which the median seed-adjusted z-score was -0.262.

In the case of GGAGCUACUUUGACUCACUTT against KCNK13, the median seed-adjusted z-score was -0.0924.

AAAGUGGAUUGCACACAGATT against TGFB1I1: the median seed-adjusted z-score is 0.887.

As for UGGACAACUUUGUACCUAATT against EBP, the median seed-adjusted z-score is 0.017.

For GCAUGCUCAUGGGUUACAATT against ZNF451, the median seed-adjusted z-score is 0.

As for GUAUACCGAUUGAUAACCATT against BTAF1, the median seed-adjusted z-score was -1.19 (active).

As for CCCAGUUCCUAGACUGUAUTT against MTMR8, the median seed-adjusted z-score was -0.416.

Regarding CCCAUUCCCUGUGCUCCAATT against CARD10, the median seed-adjusted z-score is -0.929.

Take CAAAUCUGCUCAUCGAAAATT against MID1: the median seed-adjusted z-score is -0.294.

As for GGGCCUACUUUACAUCACATT against TXNDC14, the median seed-adjusted z-score is -2.39 (active).

CUCCUGCUGCAAAACAAUATT against SLC25A6: the median seed-adjusted z-score was -0.928.

For the sequence AGCUCAACCAUAACGUGAATT against DIRAS2, the median seed-adjusted z-score is -1.25 (active).

For the sequence GCCCUGCGGUACAAUGUCATT against APOBEC2, the median seed-adjusted z-score is 0.232.

Consider AGACUGAACUCCGAACAGATT against SSH3, for which the median seed-adjusted z-score was -0.0772.

Turning to GCAUCAACAGUAAUGAGAATT against KRT39, the median seed-adjusted z-score is 0.161.

On to CCCUACCAACAUUAAGUAUTT against CLDN7, for which the median seed-adjusted z-score is 0.0208.

GCAAGGAGCUAGAGCCUUUTT against MOBKL2B: the median seed-adjusted z-score was -0.613.

In the case of GACUCAAUGGUUUGCAUUATT against CTDP1, the median seed-adjusted z-score was -2.29 (active).

Consider GAUCCGUUCUGAUUAGUGATT against EZH1, for which the median seed-adjusted z-score is 0.268.

In the case of GGGACAUCCUUUCCGGAAATT against NDUFS3, the median seed-adjusted z-score was -0.54.

As to GGACUUGCUGGAAAGCACATT against NCALD, the median seed-adjusted z-score is 0.
